Results on 13 compounds are retold here after PubChem BioAssay AID1035 (National Center for Advancing Translational Sciences (NCATS), 2008).

Molecules are shown by their SMILES. A number with no mark means an inactive call. The source made the active and inactive calls. How the calls were made is not given here.

The nature of this assay: HDAC Secondary Assay for qHTS Assay for Epigenetic Modulators. The following applies: HeLa nuclear extract HDAC activity, fluorogenic substrate, 20 min; at 48 µM; hits give low values. An excerpt: NIH Molecular Libraries Screening Centers Network [MLSCN] NIH Chemical Genomics Center [NCGC] MLSCN Grant: 1 X01 MH079860-01 Assay Provider: Elisabeth D. Martinez, University of Texas SW Medical Center NCGC Assay Overview: This secondary assay characterizes selected actives identified in the qHTS of the Locus Derepression (LDR) assay (PubChem AID 597). The LDR assay detects the derepression of a GFP reporter that is stably integrated in a region of the genome of murine c127i mammary cells that is presumably silenced. Compounds that cause derepression of the locus to express GFP are identified by enumerating GFP positive cells using a laser-scanning microplate cytometer. Selected LDR actives were assayed for inhibition of histone deacetylase (HDAC) activity in HeLa nuclear extracts using a HDAC fluorometric kit (AK-500, Biomol International LP). This assay uses a substrate containing an acetylated lysine side chain that is deacetylated by HDAC enzymatic activity to generate a fluorophore.
NCGC Assay Protocol Summary HeLa nuclear extracts and acetylated profluorescent substrate were incubated with vehicle, 0.5 uM TSA, or 48 uM indicated LDR compound for 20 min at ambient temperature and fluorescence was measured. Background-subtracted activity was expressed as a percent of uninhibited extract. Tests were performed in 25 uL volume in 384-well black plates using the HDAC assay kit AK-500 (Biomol International LP). For further details, see R.L. Johnson, W. Huang, A. Jadhav, C.P. Austin, J. Inglese, E.D. Martinez, A Quantitative High-Throughput Screen Identifies Potential Epigenetic Modulators of Gene Expression, Analytical Biochemistry (2007), doi: 10.1016/j.ab.2007.12.028
(qHTS replaces the single test concentration by a dilution series.)
Regarding `CN1C(=S)SC(c2ccccc2)N(C)C1c1ccccc1` (stereo not drawn), the remaining HDAC activity was 107%. The same measure for `O=Nc1ccc(O)c2ncccc12`: 84%; for `COc1ccc(C(NC(=O)C(C)C)c2ccc3cccnc3c2O)cc1` (stereo not drawn): 106%. Consider `CC(C)C(=O)NC(c1ccco1)c1cc([N+](=O)[O-])c2cccnc2c1O` (stereo not drawn), for which the remaining HDAC activity was 112%. `CCN(CC)c1ccc2cc(-c3nc4ccccc4[nH]3)c(=O)oc2c1`: the remaining HDAC activity was 112%.

As for `CC(/C=C/C(=O)NO)=C\[C@@H](C)C(=O)c1ccc(N(C)C)cc1`, the remaining HDAC activity was 1% (active). For the compound `O=C(CSc1cccc2cccnc12)N1CCCC1`, the remaining HDAC activity was 120%. In the case of `CCN1CSC(=S)N(CC)C1` it was 103%. Take `CN(C)C(=O)CSc1cccc2cccnc12`: the remaining HDAC activity is 111%.

As to `CC(C)C(=O)NC(c1ccc(N(C)C)cc1)c1ccc2cccnc2c1O` (stereo not drawn), the remaining HDAC activity is 99%.

With `CC(C)C(=O)NC(c1ccco1)c1ccc2cccnc2c1O` (stereo not drawn), the remaining HDAC activity is 108%. Consider `CN1CCN(Cc2cc(Cl)c3cccnc3c2O)CC1`, for which the remaining HDAC activity is 109%.

With `O=C(CSc1cccc2cccnc12)NCc1ccccc1`, the remaining HDAC activity was 96%.
